# Assay results from publication PMC7862700, “An all-to-all approach to the identification of sequence-specific readers for epigenetic DNA modifications on cytosine”.
# Experiments:
# Assay in all cases: DAPPL (digital affinity profiling via proximity ligation, sequencing); 10 mM Tris-HCl pH 7.5, 50 mM NaCl, 1 mM DTT, 4% glycerol, room temperature, 30 min; GST-TFs on glutathione beads, 16-mer random dsDNA library, 0.1% formaldehyde crosslink after washing; high values mean tight binding
# Conditions in all cases: protein: recombinant; tags: N-terminal GST; dsDNA, one strand shown
# ELK1 = molecular target: T1, ELK1 (Homo sapiens, UniProt P19419 1-428)
# T1 sequence: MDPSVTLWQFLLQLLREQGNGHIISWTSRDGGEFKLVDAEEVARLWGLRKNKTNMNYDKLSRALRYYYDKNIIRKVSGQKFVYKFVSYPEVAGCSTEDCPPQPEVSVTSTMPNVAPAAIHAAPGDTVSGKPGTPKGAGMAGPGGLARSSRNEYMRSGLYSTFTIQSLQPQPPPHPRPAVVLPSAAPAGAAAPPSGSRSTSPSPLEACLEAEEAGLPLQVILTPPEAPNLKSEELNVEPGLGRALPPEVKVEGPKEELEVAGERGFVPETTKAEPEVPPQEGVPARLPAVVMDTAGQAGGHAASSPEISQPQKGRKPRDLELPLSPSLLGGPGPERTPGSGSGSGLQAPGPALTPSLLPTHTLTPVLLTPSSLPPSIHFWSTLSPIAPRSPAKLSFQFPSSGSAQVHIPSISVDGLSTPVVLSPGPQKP
# Procedure, shortened: (§1)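 GST fusions of human transcription factors were expressed in yeast and captured with glutathione beads. Once given DNA barcodes and pooled alongside a tag-only sample, they were incubated for 30 min at room temperature with 200 nmole of a random double-stranded 16-mer DNA library in Tris/NaCl/DTT/glycerol buffer, then washed, crosslinked (0.1% formaldehyde), proximity-ligated, PCR-amplified and sequenced on an Illumina NextSeq500. The binding signal of each hexamer is its read frequency for a factor divided by its frequency for the tag-only sample.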
# GABPA = molecular target: T2, GABPA (Homo sapiens, UniProt Q06546 1-454)
# T2 sequence: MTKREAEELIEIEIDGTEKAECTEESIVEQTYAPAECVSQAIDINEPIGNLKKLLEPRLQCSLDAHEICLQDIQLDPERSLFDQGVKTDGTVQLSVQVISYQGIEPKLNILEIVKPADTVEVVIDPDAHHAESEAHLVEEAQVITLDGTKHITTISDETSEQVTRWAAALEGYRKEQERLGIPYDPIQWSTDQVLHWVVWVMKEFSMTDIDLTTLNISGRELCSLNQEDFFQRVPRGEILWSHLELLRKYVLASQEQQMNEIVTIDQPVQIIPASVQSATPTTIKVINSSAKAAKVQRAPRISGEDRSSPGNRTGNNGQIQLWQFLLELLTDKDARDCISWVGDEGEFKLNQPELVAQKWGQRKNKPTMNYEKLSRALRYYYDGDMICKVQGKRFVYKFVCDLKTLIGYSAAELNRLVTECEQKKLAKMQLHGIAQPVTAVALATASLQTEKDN
# Procedure, shortened: as §1
# ERG = molecular target: T3, ERG (Homo sapiens, UniProt P11308 1-479)
# T3 sequence: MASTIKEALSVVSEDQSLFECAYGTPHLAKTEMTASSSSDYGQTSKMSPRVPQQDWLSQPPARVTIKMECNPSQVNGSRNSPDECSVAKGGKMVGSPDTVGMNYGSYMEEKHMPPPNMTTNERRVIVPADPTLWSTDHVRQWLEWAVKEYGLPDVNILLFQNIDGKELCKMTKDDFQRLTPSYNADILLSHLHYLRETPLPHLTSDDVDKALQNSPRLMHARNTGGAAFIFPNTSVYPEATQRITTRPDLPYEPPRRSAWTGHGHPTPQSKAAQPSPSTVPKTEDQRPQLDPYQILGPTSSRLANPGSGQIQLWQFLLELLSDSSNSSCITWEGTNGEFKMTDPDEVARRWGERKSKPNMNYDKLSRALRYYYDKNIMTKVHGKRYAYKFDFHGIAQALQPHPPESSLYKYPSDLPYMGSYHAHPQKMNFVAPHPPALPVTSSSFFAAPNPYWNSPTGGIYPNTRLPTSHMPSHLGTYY
# Procedure, shortened: as §1
# ELF1 = ELF1 (Homo sapiens, UniProt P32519 1-619)
# ELF1, sequence (P32519 whole entry): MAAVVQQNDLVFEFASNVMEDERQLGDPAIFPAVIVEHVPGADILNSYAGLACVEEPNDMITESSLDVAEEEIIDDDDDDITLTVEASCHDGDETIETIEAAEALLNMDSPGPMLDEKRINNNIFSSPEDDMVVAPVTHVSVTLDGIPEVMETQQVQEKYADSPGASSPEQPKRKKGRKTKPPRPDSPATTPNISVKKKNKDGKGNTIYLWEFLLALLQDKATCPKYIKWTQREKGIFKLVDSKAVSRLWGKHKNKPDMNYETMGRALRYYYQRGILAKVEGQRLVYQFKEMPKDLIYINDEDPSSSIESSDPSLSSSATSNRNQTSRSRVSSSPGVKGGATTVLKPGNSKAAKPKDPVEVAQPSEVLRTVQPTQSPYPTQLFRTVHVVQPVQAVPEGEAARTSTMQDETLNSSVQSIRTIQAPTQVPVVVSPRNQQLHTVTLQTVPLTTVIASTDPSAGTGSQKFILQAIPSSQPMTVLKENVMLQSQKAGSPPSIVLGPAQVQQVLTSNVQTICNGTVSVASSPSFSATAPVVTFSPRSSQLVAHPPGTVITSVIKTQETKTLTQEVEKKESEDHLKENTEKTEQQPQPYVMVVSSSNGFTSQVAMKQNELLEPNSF
# Procedure, shortened: as §1
# EHF = molecular target: T4, EHF (Homo sapiens, UniProt Q9NZC4 1-300)
# T4 sequence: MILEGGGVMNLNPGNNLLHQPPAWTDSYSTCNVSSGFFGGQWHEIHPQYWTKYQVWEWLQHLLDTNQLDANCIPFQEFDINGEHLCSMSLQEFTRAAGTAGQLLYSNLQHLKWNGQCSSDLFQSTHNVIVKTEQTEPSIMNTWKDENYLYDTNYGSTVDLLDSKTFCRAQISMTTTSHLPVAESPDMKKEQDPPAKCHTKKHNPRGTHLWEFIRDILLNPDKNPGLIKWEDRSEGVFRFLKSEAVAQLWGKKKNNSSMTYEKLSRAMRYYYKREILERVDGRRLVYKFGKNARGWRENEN
# Procedure, shortened: as §1
# SPIB = SPIB (Homo sapiens, UniProt Q01892 1-262)
# SPIB, sequence (Q01892 whole entry): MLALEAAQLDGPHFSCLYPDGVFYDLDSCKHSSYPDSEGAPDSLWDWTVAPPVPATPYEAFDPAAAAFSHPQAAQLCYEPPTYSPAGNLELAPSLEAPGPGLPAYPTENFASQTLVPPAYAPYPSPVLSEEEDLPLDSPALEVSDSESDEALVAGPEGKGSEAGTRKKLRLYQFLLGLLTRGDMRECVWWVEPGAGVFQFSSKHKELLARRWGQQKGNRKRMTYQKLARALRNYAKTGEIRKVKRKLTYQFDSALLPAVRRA
# Procedure, shortened: as §1
# ELK3 = molecular target: T5, ELK3 (Homo sapiens, UniProt P41970 1-407)
# T5 sequence: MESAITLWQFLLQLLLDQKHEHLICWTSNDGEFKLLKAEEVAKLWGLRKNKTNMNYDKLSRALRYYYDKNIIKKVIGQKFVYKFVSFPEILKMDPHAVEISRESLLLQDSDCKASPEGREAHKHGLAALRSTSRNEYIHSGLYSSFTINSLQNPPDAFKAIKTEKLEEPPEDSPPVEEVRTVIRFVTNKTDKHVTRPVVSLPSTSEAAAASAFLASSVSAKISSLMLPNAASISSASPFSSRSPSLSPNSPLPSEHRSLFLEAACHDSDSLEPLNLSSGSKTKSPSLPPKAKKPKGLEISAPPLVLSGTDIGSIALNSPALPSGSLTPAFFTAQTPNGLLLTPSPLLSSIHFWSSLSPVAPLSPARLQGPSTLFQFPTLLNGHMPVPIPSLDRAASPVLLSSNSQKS
# Procedure, shortened: as §1
# FEV = molecular target: T6, FEV (Homo sapiens, UniProt Q99581 1-238)
# T6 sequence: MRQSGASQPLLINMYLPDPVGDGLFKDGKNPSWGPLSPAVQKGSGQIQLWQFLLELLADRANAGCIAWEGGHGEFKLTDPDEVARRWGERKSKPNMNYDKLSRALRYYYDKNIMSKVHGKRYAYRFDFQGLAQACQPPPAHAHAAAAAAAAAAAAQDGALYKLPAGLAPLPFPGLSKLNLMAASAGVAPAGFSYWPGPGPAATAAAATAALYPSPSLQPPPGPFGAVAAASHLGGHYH
# Procedure, shortened: as §1
# ETV5 = ETV5 (Homo sapiens, UniProt P41161 1-510)
# ETV5, sequence (P41161 whole entry): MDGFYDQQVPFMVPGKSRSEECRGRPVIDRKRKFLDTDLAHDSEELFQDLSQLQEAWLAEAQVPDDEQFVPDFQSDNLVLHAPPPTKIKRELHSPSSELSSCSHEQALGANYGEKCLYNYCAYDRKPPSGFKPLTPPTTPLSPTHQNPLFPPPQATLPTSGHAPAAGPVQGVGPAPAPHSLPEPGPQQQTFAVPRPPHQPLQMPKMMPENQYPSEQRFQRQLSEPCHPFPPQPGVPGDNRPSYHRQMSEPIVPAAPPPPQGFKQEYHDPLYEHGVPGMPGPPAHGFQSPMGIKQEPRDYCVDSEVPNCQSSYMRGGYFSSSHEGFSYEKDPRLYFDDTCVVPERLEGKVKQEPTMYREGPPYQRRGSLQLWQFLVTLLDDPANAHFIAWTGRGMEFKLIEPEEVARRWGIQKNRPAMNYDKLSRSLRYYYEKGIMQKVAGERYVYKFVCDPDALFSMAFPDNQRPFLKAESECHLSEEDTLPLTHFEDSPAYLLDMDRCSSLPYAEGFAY
# Procedure, shortened: as §1
# ELF4 = ELF4 (Homo sapiens, UniProt Q99607 1-663)
# ELF4, sequence (Q99607 whole entry): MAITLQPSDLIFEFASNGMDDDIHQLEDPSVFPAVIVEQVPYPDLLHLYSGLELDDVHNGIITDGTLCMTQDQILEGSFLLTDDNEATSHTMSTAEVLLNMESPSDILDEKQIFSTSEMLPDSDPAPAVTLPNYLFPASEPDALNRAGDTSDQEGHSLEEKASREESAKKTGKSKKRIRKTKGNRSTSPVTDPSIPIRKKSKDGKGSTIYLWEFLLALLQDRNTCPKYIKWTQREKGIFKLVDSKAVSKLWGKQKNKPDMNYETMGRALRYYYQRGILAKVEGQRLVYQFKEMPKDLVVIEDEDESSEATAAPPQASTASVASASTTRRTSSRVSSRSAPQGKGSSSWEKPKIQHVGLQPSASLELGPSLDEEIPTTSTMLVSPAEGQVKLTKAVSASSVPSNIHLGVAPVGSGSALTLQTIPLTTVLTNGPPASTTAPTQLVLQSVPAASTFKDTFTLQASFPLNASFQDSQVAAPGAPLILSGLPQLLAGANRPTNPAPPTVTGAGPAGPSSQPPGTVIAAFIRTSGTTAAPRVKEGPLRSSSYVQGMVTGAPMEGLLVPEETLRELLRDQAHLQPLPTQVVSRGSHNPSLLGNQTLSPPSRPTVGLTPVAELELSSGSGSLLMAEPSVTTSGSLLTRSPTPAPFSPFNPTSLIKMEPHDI
# Procedure, shortened: as §1
sequence,measurement,setting,value
GGTAAA,binding signal,ELK1,"1.1 fold enrichment (6-mer frequency, TF over GST control)"
same,binding signal,GABPA,"1.07 fold enrichment (6-mer frequency, TF over GST control)"
same,binding signal,ERG,"1.04 fold enrichment (6-mer frequency, TF over GST control)"
same,binding signal,ELF1,"1.08 fold enrichment (6-mer frequency, TF over GST control)"
same,binding signal,EHF,"1.05 fold enrichment (6-mer frequency, TF over GST control)"
same,binding signal,SPIB,"1.08 fold enrichment (6-mer frequency, TF over GST control)"
same,binding signal,ELK3,"1.04 fold enrichment (6-mer frequency, TF over GST control)"
same,binding signal,FEV,"1.02 fold enrichment (6-mer frequency, TF over GST control)"
same,binding signal,ETV5,"1.06 fold enrichment (6-mer frequency, TF over GST control)"
same,binding signal,ELF4,"1.04 fold enrichment (6-mer frequency, TF over GST control)"
